Activity change, negative = inhibition data for 91 compounds are collected here from PubChem BioAssay AID1259415 (National Center for Advancing Translational Sciences (NCATS), 2018).

Structures are written as SMILES. About 18,000 (4.4%) of roughly 410,000 compounds were called active. Another 7% or so got no clear call; they are omitted. The list comes from a sample in which actives are over-represented; it also holds similar structures and randomly drawn compounds. A number with no mark means an inactive call. Cut-off read from the data, not from the text of the source: active = activity change below about -60%; inconclusive = no clear call, values can overlap the other calls; inactive = above about -39%.
% is set by controls: 0 for no effect and ±100 for the full control effect.

The nature of the assay: qHTS Assay for inhibitors of the human cytomegalovirus (HCMV). Particulars: HFF cells, HCMV-luciferase reporter, 72 h; at 57.5 µM; active compounds read low. The method, boiled down:
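Inhibition of viral replication was scored as loss of reporter luminescence in HFFs infected with HCMV-luciferase (MOI 1 PFU/cell) for 72 h; compounds tested at 2 doses, normalized to buffer and Salinomycin controls.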
Background: qHTS replaces the single test concentration by a dilution series.
For the compound `Cc1ccc(-n2nc(C)c(C(=O)O)c2-n2cccc2)cc1`, the activity change, negative = inhibition was 3.17%.

Regarding `Cc1ccc(CN2CCNC(=O)C2CC(=O)NCc2csc(C(C)C)n2)cc1` (stereo unspecified), the activity change, negative = inhibition is 6.06%.

On to `COc1cccc(-c2n[nH]c3c2C(c2cccc(O)c2)N(C)C3=O)c1` (stereo unspecified), for which the activity change, negative = inhibition is 179%.

Turning to `COc1ccc2[nH]c3c(C)c4cc[n+](C)cc4c(C)c3c2c1`, the activity change, negative = inhibition is -97.6% (active).

On to `CCN(CC)C(=O)c1ccc(NC(=O)c2cc(-n3cnnc3)ccc2Cl)cc1`, for which the activity change, negative = inhibition is 34.8%.

For `CCC(c1nnnn1C1CCCC1)N(Cc1cccs1)Cc1cc2cccc(C)c2[nH]c1=O` (stereo unspecified), the activity change, negative = inhibition was -63.3% (active).

For `CCCC[C@@H]1CN=C(N)N1CCc1cc(C(F)(F)F)cc(C(F)(F)F)c1`, the activity change, negative = inhibition was -75% (active).

For `COc1ccc(-c2noc(CCC(=O)N(C)c3ccccc3C)n2)cc1`, the activity change, negative = inhibition was -35.9%.

In the case of `Cc1ccc(OCC(=O)N2CCN(C(=O)c3cccnc3)CC2)cc1`, the activity change, negative = inhibition was -12.6%.

Consider `CC(C)S(=O)(=O)c1oc(-c2ccc(F)cc2)nc1S(=O)(=O)c1ccc(F)cc1`, for which the activity change, negative = inhibition is -98.8% (active).

Turning to `COCC(C)n1c(C)cc(C(=O)CSc2cc(C)c3ccccc3n2)c1C` (stereo unspecified), the activity change, negative = inhibition was -3.64%.

For `Cc1ccc(C)c(NC(=O)Cn2ccn(-c3ccc(F)cc3)c(=O)c2=O)c1`, the activity change, negative = inhibition is -35.9%.

With `CN(c1ccccc1)S(=O)(=O)c1cc(C(=O)OCC(=O)N2CCN(C(=O)c3ccco3)CC2)ccc1Cl`, the activity change, negative = inhibition was -12%.

Consider `CN(CCc1cnn(C)c1)Cc1cn(C)nc1-c1ccccc1F`, for which the activity change, negative = inhibition was 5.69%.

Turning to `C/C(=N\NS(=O)(=O)c1ccc(Cl)cc1)c1ccc(NC(=O)c2ccco2)cc1`, the activity change, negative = inhibition was -65.3% (active).

Take `COc1ccc(CCNC(=O)c2cnc3sc(N4CCCCCC4)nn3c2=O)cc1OC`: the activity change, negative = inhibition is 0.444%.

Take `CN(C(=O)CSc1nc2ccc(NC(=O)COc3ccccc3)cc2s1)c1ccccc1`: the activity change, negative = inhibition was -30%.

In the case of `O=C(NCc1ccco1)/C(=C\c1cccc([N+](=O)[O-])c1)NC(=O)c1ccco1`, the activity change, negative = inhibition was -72% (active).

As for `Cc1ccc(-c2cn3cc(C)ccc3n2)cc1`, the activity change, negative = inhibition was -91.4% (active).

Consider `Cc1ccc(CN2C(=O)SC(Nc3ccccc3)C2=O)cc1` (stereo unspecified), for which the activity change, negative = inhibition was 4.93%.

For `CCN(CC)S(=O)(=O)c1ccc2c(c1)nc(CN(C)C(=O)Nc1ccc(Cl)cc1)n2C`, the activity change, negative = inhibition is 9.69%.

Take `COc1ccc(CNc2ncnc3ccccc23)cc1`: the activity change, negative = inhibition is -91.4% (active).

For the compound `CCCCNC(=O)C(C)N(CCN(C)C)C(=O)CCCN1C(=O)NC(c2ccc(Cl)cc2)C(C(=O)OCc2ccccc2)=C1C` (stereo unspecified), the activity change, negative = inhibition was -68% (active).

As for `CC1(c2nnc(Cc3ccccc3)o2)CC(c2ccccc2F)=NO1` (stereo unspecified), the activity change, negative = inhibition is 4.15%.

`CCOC(=O)c1cc(C(=O)Nc2ccc(S(=O)(=O)Nc3ccc(OC)cc3)cc2)nn1C`: the activity change, negative = inhibition was 2.74%.

In the case of `O=C(O)CCc1cccnc1`, the activity change, negative = inhibition was -25.2%.

For the compound `Cc1cc(NC(=O)CN2C(=O)NC(CC(C)C)C2=O)no1` (stereo unspecified), the activity change, negative = inhibition was 3.09%.

As to `COc1ccc(Nc2cc(C(=O)NCCCN(C)c3ccccc3)c3ccccc3n2)c(OC)c1`, the activity change, negative = inhibition is -2.95%.

On to `CCc1nc2c(OCCOc3ccccc3)cccn2c1N(C)C(=O)c1ccccc1F`, for which the activity change, negative = inhibition is -30.7%.

On to `CCOc1cc2[nH]c(=O)n(Cc3ccc(C(=O)NCCCN4CCCC4=O)cc3)c(=O)c2cc1OCC`, for which the activity change, negative = inhibition was -26.6%.

Take `Cc1ccc2c(c1)c1ncnc(N3CCc4ccccc4C3)c1n2C`: the activity change, negative = inhibition is 110%.

Turning to `COc1ccc(-c2cc(=O)oc3cc(OC(C)C(=O)NCC4CCC(C(=O)O)CC4)ccc23)cc1` (stereo unspecified), the activity change, negative = inhibition is 5.3%.

For the compound `Cc1ccc(CS(=O)(=O)c2ncc(Cl)c(C(=O)Nc3nnc(C)s3)n2)cc1`, the activity change, negative = inhibition is -111% (active).

As for `Cn1c(SCC(=O)Nc2cccc(O)c2)nnc1-c1ccc(S(=O)(=O)N2CCOCC2)cc1`, the activity change, negative = inhibition was -70.3% (active).

In the case of `COc1ccccc1C1C2=C(COC2=O)Nc2cc3c(cc21)OCO3` (stereo unspecified), the activity change, negative = inhibition was -87.9% (active).

For the compound `CN(CC(=O)Nc1ccccc1Cl)C(=O)COc1cccc2c1OC(C)(C)C2`, the activity change, negative = inhibition was -11.1%.

On to `Cc1[nH]c2ccccc2c1[N+](=O)[O-]`, for which the activity change, negative = inhibition is 6.63%.

Turning to `CCCOc1ccc(N2C(=O)CC(N(CCc3ccc(S(N)(=O)=O)cc3)C(C)=O)C2=O)cc1` (stereo unspecified), the activity change, negative = inhibition was 29.6%.

Consider `Cc1ccc(NC(=O)CCNC(=O)c2ccc([N+](=O)[O-])cc2)cc1S(=O)(=O)N1CCOCC1`, for which the activity change, negative = inhibition is -102% (active).

As for `COC(=O)c1c(NC(=O)CCCOc2ccccc2)sc2c1CCC(C)C2` (stereo unspecified), the activity change, negative = inhibition was 5.16%.

In the case of `COc1ccc(Cl)cc1S(=O)(=O)N1CCC(c2ccncc2)CC1`, the activity change, negative = inhibition is -32.1%.

In the case of `CC1CCN(S(=O)(=O)c2ccc3c(ccn3CCC(=O)NCc3ccc(N(C)C)cc3)c2)CC1`, the activity change, negative = inhibition is 5.8%.

`Cc1c(Cl)cccc1NC(=O)CSc1ccc(-c2cccnc2)nn1`: the activity change, negative = inhibition is -12.1%.

With `CN(C)C(CNC(=O)c1cccc(C#N)c1)c1ccco1` (stereo unspecified), the activity change, negative = inhibition was -2.12%.

`CCCCc1c(-c2ccc(Br)cc2)ncn1CCc1ccccc1OC`: the activity change, negative = inhibition was -102% (active).

As for `c1ccc2c(c1)OCC(CNc1ncnc3nc[nH]c13)O2` (stereo unspecified), the activity change, negative = inhibition is -61.6% (active).

`O=C(NCCCN1CCN(c2ccc(F)cc2)CC1)Nc1ccc([N+](=O)[O-])cc1`: the activity change, negative = inhibition was -37.5%.

In the case of `CC1(C(=O)NCC2CCOCC2)Cc2c(-c3cccc(C(N)=O)c3)ccnc2O1` (stereo unspecified), the activity change, negative = inhibition is 28.9%.

Consider `COc1ccc(CNC(=O)CSCc2nc(-c3ccccc3F)oc2C)cc1`, for which the activity change, negative = inhibition was -16%.

On to `Cc1cc(C)c(NC(=O)CN2CCCCCC2)c(C)c1`, for which the activity change, negative = inhibition was -39.4%.

For `COc1ccc(CCNC(=O)CCc2cn(C)c3ccccc23)c(OC)c1`, the activity change, negative = inhibition is -11%.

Turning to `Cc1cc(C)cc(NS(=O)(=O)c2ccc3[nH]cc(C(=O)N4CCCCC4)c(=O)c3c2)c1`, the activity change, negative = inhibition was 1.5%.

For the compound `CCOc1ccc(/C(O)=C2/C(=O)C(=O)N(Cc3cccnc3)C2c2ccc(N(C)C)cc2)c(C)c1` (stereo unspecified), the activity change, negative = inhibition was 19.8%.

As for `CCOC(=O)c1c(C)[nH]c(CCC(=O)Nc2ccc(OC)c(OC)c2)c1C`, the activity change, negative = inhibition is 41.8%.

In the case of `Cc1ccc(S(=O)(=O)N(C)C)cc1NC(=O)COC(=O)c1c(C)noc1C`, the activity change, negative = inhibition is -108% (active).

In the case of `Cc1ccc(OCC(=O)Nc2ccccc2Sc2ccc(Cl)cc2)c([N+](=O)[O-])n1`, the activity change, negative = inhibition is -14.6%.

In the case of `Cc1c(NC(=O)Cc2ccccc2)cccc1-c1nc2cccnc2s1`, the activity change, negative = inhibition was -66.4% (active).

In the case of `COc1ccc(-c2noc(CSc3nc4ccc(C)cc4[nH]3)n2)cc1`, the activity change, negative = inhibition was -38.7%.

Turning to `COc1ccc(C)cc1S(=O)(=O)Nc1cc2c3c(c1)CCC(=O)N3CCC2`, the activity change, negative = inhibition was 0.474%.

Consider `CCOc1ccc(NC(=O)c2cc(S(=O)(=O)N3CCCC3)c[nH]2)cc1`, for which the activity change, negative = inhibition was -31.5%.

Turning to `CCCCc1nnc(NC(=O)CSc2nc(N)cc(=O)[nH]2)s1`, the activity change, negative = inhibition is -10.9%.

As to `Cc1ccc(S(=O)(=O)N(C)CC(=O)N2CCc3ccccc32)cc1`, the activity change, negative = inhibition was -22.7%.

With `O=C(NNC(=O)c1cccc(S(=O)(=O)Nc2ccc(Cl)cc2)c1)c1ccc(=O)[nH]c1`, the activity change, negative = inhibition was 24%.

As for `COc1ccc(C)cc1Nc1nc2ccccc2c2nnc(C)n12`, the activity change, negative = inhibition is 18.4%.

As for `Cc1ccc(S(=O)(=O)Nc2ccccc2CNc2c(C)n(C)n(-c3ccccc3)c2=O)cc1`, the activity change, negative = inhibition was -7.12%.

In the case of `Cc1ccc(NC(=O)c2ccc(CSc3ncnc4nc[nH]c34)cc2)c(C)c1`, the activity change, negative = inhibition was -37%.

For the compound `CN(C)CCNC(=O)Cc1ccc([N+](=O)[O-])cc1`, the activity change, negative = inhibition was -3.93%.

As for `CC(Oc1ccc2ccccc2c1)C(=O)NNC(=S)NC(=O)c1ccco1` (stereo unspecified), the activity change, negative = inhibition is -3.96%.

As for `O=C(c1ccco1)N1CCN(C(=O)C2c3ccccc3Oc3ccccc32)CC1`, the activity change, negative = inhibition is -21.7%.

On to `Cc1ccccc1NC(=O)Cn1c(=O)n(CC2CCC(C(=O)NCCc3ccccc3)CC2)c(=O)c2ccccc21` (stereo unspecified), for which the activity change, negative = inhibition was 16.2%.

`COc1ccnc(Oc2ccccc2)c1-c1ncn[nH]1`: the activity change, negative = inhibition is -36.6%.

In the case of `COc1ccc(NC(=O)NCCN2CCN(c3ccc(C)cc3)CC2)c(Cl)c1`, the activity change, negative = inhibition was 14.9%.

As for `COc1ccc(NC(=O)Cn2c(=O)n(Cc3ccc(C(=O)NCc4ccccc4Cl)cc3)c(=O)c3ccccc32)cc1`, the activity change, negative = inhibition was -25.8%.

In the case of `Cc1cc2nc(-c3ccc(NC(=O)c4cc5ccccc5o4)cc3)oc2cc1C`, the activity change, negative = inhibition is 98.1%.

As for `COc1ccc(C(=O)Nc2ccccc2C(=O)N/N=C/c2ccc(O)c(OC)c2)cc1`, the activity change, negative = inhibition was -71.4% (active).

As to `O=C(Nc1cccc2c1N(C(=O)c1ccco1)CCC2)c1ccco1`, the activity change, negative = inhibition is -39.1%.

As for `COC(=O)/C(=C\Nc1ccccc1)NC(=O)c1ccc(Cl)cc1Cl`, the activity change, negative = inhibition was -5.36%.

`CCOC(=O)C1CCN(c2nc3c(S(=O)(=O)c4ccc(CC)cc4)nnn3c3ccc(Cl)cc23)CC1`: the activity change, negative = inhibition was 10.1%.

Regarding `S=C(NCc1ccc(Cl)cc1)NC12CC3CC(CC(C3)C1)C2`, the activity change, negative = inhibition is -100% (active).

On to `COc1cccc(N=C2SC(C(=O)Nc3cccc(Cl)c3)CC(=O)N2C)c1` (stereo unspecified), for which the activity change, negative = inhibition was -4.69%.

As to `O=C(OCc1ccccc1)c1ccc(O)cc1`, the activity change, negative = inhibition is 17.9%.

With `Cc1ccccc1-c1nc(NC(C)C)nc2cc(-c3ccccc3)sc12`, the activity change, negative = inhibition is -8.38%.

On to `Cc1nn(C)c2c1c(C(F)(F)F)cc(=O)n2C(C)C(=O)NCc1ccc(Cl)cc1` (stereo unspecified), for which the activity change, negative = inhibition is 7.11%.

`COc1cc(OC)cc(-c2c(C#Cc3ccsc3)c3cc(-c4ccc(SC)cc4)ccc3n2C)c1`: the activity change, negative = inhibition is -6.32%.

`C=CCN1C(=O)N(Cc2ccccc2)c2ccccc2S1(=O)=O`: the activity change, negative = inhibition is 8.55%.

As to `CCOc1ccc(Nc2nc(Cc3nnc(SCC(=O)c4ccc(C)cc4)o3)cs2)cc1`, the activity change, negative = inhibition is -18.3%.

For the compound `CCOC(=O)C(C)n1cnc2scc(-c3ccc(C)c(C)c3)c2c1=O` (stereo unspecified), the activity change, negative = inhibition was -39.3%.

On to `O=S(=O)(c1ccc(Br)c2ccccc12)N1CCOCC1`, for which the activity change, negative = inhibition is -15%.

Take `O=C(COC(=O)c1cc(S(=O)(=O)N2CCOCC2)ccc1F)NC1CC1`: the activity change, negative = inhibition was -20.2%.

As for `O=C(CSC1c2ccccc2-c2ccccc21)N/N=C/c1ccccc1`, the activity change, negative = inhibition was 35.4%.

For `COc1ccc(NC(=O)Cn2c(=O)n(CCC(C)C)c(=O)c3cccnc32)cc1Cl`, the activity change, negative = inhibition is -4.37%.
